This note sets out measurements from PubChem BioAssay (Tox21).

Values without a mark were called inactive. Results filed as inconclusive are left out. The source made the active and inactive calls. Unless noted, the call rests on the fitted dose curve; in most records, active means well fitted curve in the direction sought with a large enough effect in the repeat runs; inconclusive means weak or mixed curves; inactive means no such curve, though single readings can be large; an effect the other way counts as inactive or inconclusive.

In test [1] the target is Thyrotropin-releasing hormone receptor (Homo sapiens) (UniProt P34981). In words: qHTS assay to identify small molecule agonists of the thyrotropin-releasing hormone receptor (TRHR) signaling pathway (AID 1346891; calls by dose curve; further: series mostly up to about 58 µM). In outline: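 Readout was intracellular calcium fluorescence in TRHR-Hek293 cells. Cells were incubated 18 h, dye-loaded 2 h at 37 °C, and treated with compound in agonist mode.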
Sequence of Thyrotropin-releasing hormone receptor (Homo sapiens) (P34981 whole entry, looked up): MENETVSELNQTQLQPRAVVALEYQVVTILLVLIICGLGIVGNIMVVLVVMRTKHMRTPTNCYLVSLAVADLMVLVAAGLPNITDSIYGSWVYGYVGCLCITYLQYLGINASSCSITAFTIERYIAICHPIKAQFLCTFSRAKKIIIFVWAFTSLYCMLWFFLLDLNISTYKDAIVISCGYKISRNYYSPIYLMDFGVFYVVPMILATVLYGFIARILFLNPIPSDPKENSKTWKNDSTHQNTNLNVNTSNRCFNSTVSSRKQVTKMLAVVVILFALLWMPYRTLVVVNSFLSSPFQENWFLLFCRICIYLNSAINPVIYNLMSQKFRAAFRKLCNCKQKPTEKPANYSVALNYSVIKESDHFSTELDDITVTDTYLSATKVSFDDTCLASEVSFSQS

A short description of test [2]: Caspase-3/7 induction in CHO-K1 cells by small molecules, qHTS assay (AID 1346980). Further: nearly all actives have a fitted effect of over 15% in size. In outline:
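Luminescent Caspase-Glo 3/7 read (30min, room temperature) quantified apoptosis induction. Cells were wild-type CHO-K1, treated with compound for 17hr at 37 C and 5% CO2.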

Test [3] has as its target Nuclear receptor subfamily 1 group I member 2 (Homo sapiens) (UniProt O75469). The test can be described thus: Human pregnane X receptor (PXR) small molecule agonists, qHTS assay (AID 1346982). Further: nearly all actives have a fitted effect of over 35% in size. Further: potency means the concentration at half of the fitted maximal effect. The method, boiled down:
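Compound-induced hPXR transactivation of a CYP3A4 luciferase reporter was scored in HepG2 PXR-Luc cells over 24 hr at 37 C, 5% CO2, by luminescence.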

Test [4] concerns the target Acetylcholinesterase (Homo sapiens) (UniProt P22303). In words: Acetylcholinesterase (AChE) small molecule antagonists: colormetric cell-based qHTS assay (AID 1347395; calls by dose curve; further: nearly all actives have a fitted effect of over 30% in size; further: potency means the concentration at half of the fitted maximal effect). In outline: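 After overnight attachment at 37 C, SH-SY5Y cells get 30 min compound exposure; detection cocktail (acetylthiocholine, DTNB) then incubates 90 min at 37 C, and absorbance reflects AChE-generated thiocholine.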

Test [5] has the same target. In words: Acetylcholinesterase (AChE) small molecule antagonists: enzyme-based qHTS assay (AID 1347397; calls by dose curve; further: nearly all actives have a fitted effect of over 55% in size; further: potency means the concentration at half of the fitted maximal effect). Particulars: Potency: AChE enzyme activity inhibition. The method, boiled down: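 rhAChE 50 mU/mL (dispensed) + cpd or DMSO, 30 min RT; add DTNB/acetylthiocholine cocktail, 10 min RT; colorimetric thiocholine readout. qHTS, 1536-well format.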
For orientation: Quantitative high-throughput screening tests each substance at several concentrations.

The target is the same in test [6]. In words: Acetylcholinesterase (AChE) small molecule antagonists: fluorescence cell-based qHTS assay (AID 1347398; calls by dose curve; further: nearly all actives have a fitted effect of over 50% in size; further: potency means the concentration at half of the fitted maximal effect). Particulars: Potency: AChE activity. In outline: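 Read-out is Thiolite Green fluorescence at Ex/Em = 490/520 nm, formed by reaction with thiocholine released when cellular AChE in SH-SY5Y cells hydrolyzes acetylthiocholine. Compounds were preincubated 30 min at 37 C before substrate.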

For test [7] the target is unchanged. In words: Acetylcholinesterase (AChE) small molecule antagonists: enzyme-based qHTS assay with human liver microsomes (AID 1347399; calls by dose curve; further: nearly all actives have a fitted effect of over 60% in size; further: potency means the concentration at half of the fitted maximal effect). Particulars: Potency: qHTS inhibition. The method, boiled down: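 Recombinant human AChE (50 mU/mL in the enzyme mix) and human liver microsomes (0.25 mg/mL final) were preincubated with compound and NADPH (0.25 mg/mL final) for 30 min at 37 C. Acetylthiocholine/DTNB was then added; thiocholine was read colorimetrically after 10 min at room temperature.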

The target of test [8] is Cytochrome P450 2D6 (Homo sapiens) (UniProt P10635). In words: Cytochrome P450 Family 2 Subfamily D Member 6 (CYP2D6) small molecule antagonists: luciferase reporter qHTS assay (AID 1671196). Further: nearly all actives have a fitted effect of over 50% in size. Further: potency means the concentration at half of the fitted maximal effect. The method, boiled down: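 Each well received CYP2D6 with its proluciferin substrate and chemical, sat 10 min, then got NADPH regeneration solution for 1 h at room temperature. Luminescence in RLU served as the activity measure.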
Sequence of Cytochrome P450 2D6 (Homo sapiens) (P10635 whole entry, looked up): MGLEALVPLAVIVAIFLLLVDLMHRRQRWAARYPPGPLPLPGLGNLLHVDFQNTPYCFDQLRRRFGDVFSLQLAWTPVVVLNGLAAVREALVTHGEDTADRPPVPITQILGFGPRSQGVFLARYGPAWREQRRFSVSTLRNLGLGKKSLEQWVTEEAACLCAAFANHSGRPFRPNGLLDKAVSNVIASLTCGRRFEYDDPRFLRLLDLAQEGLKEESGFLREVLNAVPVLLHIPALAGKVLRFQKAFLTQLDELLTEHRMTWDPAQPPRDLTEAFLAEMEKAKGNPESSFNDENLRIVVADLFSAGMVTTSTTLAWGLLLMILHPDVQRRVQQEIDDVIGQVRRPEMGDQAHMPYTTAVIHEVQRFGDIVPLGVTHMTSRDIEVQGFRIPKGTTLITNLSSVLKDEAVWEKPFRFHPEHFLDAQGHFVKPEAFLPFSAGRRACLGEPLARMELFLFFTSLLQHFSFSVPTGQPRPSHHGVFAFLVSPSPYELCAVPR

For test [9], the target named is Cytochrome P450 2C19 (Homo sapiens) (UniProt P33261). The test can be described thus: Cytochrome P450 Family 2 Subfamily C Member 19 (CYP2C19) small molecule antagonists: luciferase reporter qHTS assay (AID 1671197). Further: nearly all actives have a fitted effect of over 65% in size. Further: potency means the concentration at half of the fitted maximal effect. The method, boiled down:
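P450-Glo CYP2C19 screening system; proluciferin substrate; DMSO compound stocks; 10 min RT preincubation; NADPH regeneration, 1 h at 37C; luciferin detection reagent, 20 min RT; luminescence as RLU.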

Test [10] deals with Cytochrome P450 1A2 (Homo sapiens) (UniProt P05177). The test can be described thus: Cytochrome P450 Family 1 Subfamily A Member 2 (CYP1A2) small molecule antagonists: luciferase reporter qHTS assay (AID 1671199). Further: potency means the concentration at half of the fitted maximal effect; nearly all actives have a fitted effect of over 50% in size. The method, boiled down: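 Enzymatic CYP1A2 assay, human, luminescent: 10 min compound–enzyme–substrate preincubation, 1 h NADPH-dependent turnover, 20 min detection step, room temperature throughout. Reduced light indicates lower CYP1A2 activity.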
Sequence of Cytochrome P450 1A2 (Homo sapiens) (P05177 whole entry, looked up): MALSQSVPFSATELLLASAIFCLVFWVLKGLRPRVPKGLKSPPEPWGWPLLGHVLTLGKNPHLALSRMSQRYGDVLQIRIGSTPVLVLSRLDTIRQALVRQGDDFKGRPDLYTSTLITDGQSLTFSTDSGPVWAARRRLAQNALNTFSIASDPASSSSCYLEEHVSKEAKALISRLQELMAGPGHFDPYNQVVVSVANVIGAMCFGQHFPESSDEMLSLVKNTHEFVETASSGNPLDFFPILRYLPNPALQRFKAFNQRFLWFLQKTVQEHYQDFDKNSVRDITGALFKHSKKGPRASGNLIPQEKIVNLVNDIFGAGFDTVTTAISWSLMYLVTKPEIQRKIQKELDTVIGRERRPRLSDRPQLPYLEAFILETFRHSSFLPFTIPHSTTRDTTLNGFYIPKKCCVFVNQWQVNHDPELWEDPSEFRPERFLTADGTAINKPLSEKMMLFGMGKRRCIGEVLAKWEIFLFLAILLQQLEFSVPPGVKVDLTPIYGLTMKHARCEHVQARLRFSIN
In general terms: In a reporter assay the amount or activity of a reporter protein is the signal.

Test [11] concerns the target Voltage-gated inwardly rectifying potassium channel KCNH2 (Homo sapiens) (UniProt Q12809). In words: Human Ether-a-go-go-Related Gene (hERG) channel small molecule antagonists: fluorescence cell-based qHTS assay (AID 1671200). Further: nearly all actives have a fitted effect of over 50% in size. Further: potency means the concentration at half of the fitted maximal effect. The method, boiled down: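 In this thallium-flux screen, overnight-cultured U2OS cells bearing the channel are dye-loaded in darkness for an hour, rested 10 min at room temperature, and then monitored kinetically at 480/540 nm for two minutes post-stimulus.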
(hERG is a cardiac potassium channel; its block is linked to QT prolongation.)

A short description of test [12]: Caspase-3/7 induction in HepG2 cells by small molecules, qHTS assay (AID 1346978). Further: nearly all actives have a fitted effect of over 15% in size. In outline:
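Caspase-3/7 induction was measured by Caspase-Glo 3/7 luminescence (30 min, room temperature) after a 17 hr compound exposure of wild-type HepG2 cells seeded at 2,000 per well and pre-incubated 5 hr.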

The target in test [13] is Nuclear receptor subfamily 1 group I member 2 (Rattus norvegicus) (UniProt Q9R1A7). The test can be described thus: Rat pregnane X receptor (rPXR) activation by small molecules, qHTS assay (AID 1346983). Further: potency means the concentration at half of the fitted maximal effect; nearly all actives have a fitted effect of over 20% in size. Particulars: rPXR luciferase reporter cells, One-Glo luminescence, 24 h; max activation: active compounds read high. In outline:
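Luminescent readout (One-Glo luciferase, 30 min room temperature) followed 24 hr compound treatment at 37 C of rPXR cells plated 2,000 per well and preincubated 5hr; qHTS format with compounds delivered in DMSO.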

In test [14] the target is Nuclear receptor subfamily 1 group I member 2 (Homo sapiens) (UniProt O75469). The test can be described thus: CYP3A4 induction through human pregnane X receptor (PXR) by small molecules, qHTS assay (AID 1346984). Further: nearly all actives have a fitted effect of over 40% in size. In outline: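 Readings come from a luciferase reporter: DPX-2 cells, which are HepG2 cotransfected with PXR and a CYP3A4-promoter construct, were exposed to test compounds for 24 h at 37C before One-Glo detection.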
Sequence of Nuclear receptor subfamily 1 group I member 2 (Homo sapiens) (O75469 whole entry, looked up): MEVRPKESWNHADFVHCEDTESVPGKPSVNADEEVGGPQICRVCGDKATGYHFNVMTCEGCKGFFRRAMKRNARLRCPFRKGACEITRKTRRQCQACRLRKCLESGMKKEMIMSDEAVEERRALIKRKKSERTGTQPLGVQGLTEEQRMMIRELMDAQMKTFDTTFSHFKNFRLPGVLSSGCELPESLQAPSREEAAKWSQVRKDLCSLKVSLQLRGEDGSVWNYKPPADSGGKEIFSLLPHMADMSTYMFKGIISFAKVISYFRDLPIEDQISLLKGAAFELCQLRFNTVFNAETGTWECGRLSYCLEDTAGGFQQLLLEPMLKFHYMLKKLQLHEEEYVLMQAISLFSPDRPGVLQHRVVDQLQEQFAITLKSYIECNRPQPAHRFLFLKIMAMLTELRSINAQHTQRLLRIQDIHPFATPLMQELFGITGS

For test [15] the target is unchanged. In words: Human pregnane X receptor (PXR) activation by small molecules, qHTS assay (AID 1346985). Further: potency means the concentration at half of the fitted maximal effect; nearly all actives have a fitted effect of over 40% in size. In outline: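 DPX-2 cells (HepG2 co-transfected with a PXR response element and a CYP3A4-promoter luciferase construct) were seeded at 2,000 per well, rested 5 hr at 37C, then exposed to DMSO-dissolved compounds for 24 hr. Activation was read as luciferase luminescence.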

Test [16] addresses Cytochrome P450 2C9 (Homo sapiens) (UniProt P11712). The test can be described thus: Cytochrome P450 Family 2 Subfamily C Member 9 (CYP2C9) small molecule antagonists: luciferase reporter qHTS assay (AID 1671198). Further: nearly all actives have a fitted effect of over 50% in size. Further: potency means the concentration at half of the fitted maximal effect. The method, boiled down: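 Enzyme-substrate mix preincubated with compound 10 min at room temperature; reaction started with NADPH regeneration solution, 1 h 37C. Luminescent luciferin product read after 20 min detection reagent.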

For test [17], the target named is Cytochrome P450 3A4 (Homo sapiens) (UniProt P08684). The test can be described thus: Cytochrome P450 Family 3 Subfamily A Member 4 (CYP3A4) small molecule antagonists: luciferase reporter qHTS assay (AID 1671201). Further: nearly all actives have a fitted effect of over 50% in size. Further: potency means the concentration at half of the fitted maximal effect. The method, boiled down:
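CYP3A4 activity was followed with a P450-Glo proluciferin substrate. Test compounds in DMSO were preincubated 10 min; NADPH regeneration then ran 1 h, and light output was read 20 min after detection reagent.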

Test [18] is described as follows: Human pregnane X receptor (PXR) small molecule agonists, qHTS cell viability counter screen (AID 1346977). Further: nearly all actives have a fitted effect of over 50% in size. The method, boiled down: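 In each well, the PXR reporter HepG2 line was checked for viability: CellTiter-Fluor reagent added 23hr post-dosing, fluorescence read after 1hr incubation at 37C.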
Test [19] in a line: Caspase-3/7 induction in HepG2 cells by small molecules, qHTS cell viability counter screen (AID 1346981). Further: series mostly up to about 92 µM; nearly all actives have a fitted effect of over 30% in size. The method, boiled down:
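Viability determined by CellTiter-Fluor fluorescence in HepG2 wells also used for the luminescent Caspase-Glo 3/7 read. Compounds were present for 16 hr at 37 C, 5% CO2 before reagent addition.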

A short description of test [20]: Caspase-3/7 induction in CHO-K1 cells by small molecules, qHTS cell viability counter screen (AID 1346979). Further: potency means the concentration at half of the fitted maximal effect; nearly all actives have a fitted effect of over 35% in size. In outline: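 Following a 5hr settling period, CHO-K1 cells at 1,500 per well received DMSO-dissolved compounds. Cell viability was quantified 16hr later by CellTiter-Fluor fluorescence, measured after 1hr with reagent at 37C.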

Sequence of Cytochrome P450 2C9 (Homo sapiens) (P11712 whole entry, looked up): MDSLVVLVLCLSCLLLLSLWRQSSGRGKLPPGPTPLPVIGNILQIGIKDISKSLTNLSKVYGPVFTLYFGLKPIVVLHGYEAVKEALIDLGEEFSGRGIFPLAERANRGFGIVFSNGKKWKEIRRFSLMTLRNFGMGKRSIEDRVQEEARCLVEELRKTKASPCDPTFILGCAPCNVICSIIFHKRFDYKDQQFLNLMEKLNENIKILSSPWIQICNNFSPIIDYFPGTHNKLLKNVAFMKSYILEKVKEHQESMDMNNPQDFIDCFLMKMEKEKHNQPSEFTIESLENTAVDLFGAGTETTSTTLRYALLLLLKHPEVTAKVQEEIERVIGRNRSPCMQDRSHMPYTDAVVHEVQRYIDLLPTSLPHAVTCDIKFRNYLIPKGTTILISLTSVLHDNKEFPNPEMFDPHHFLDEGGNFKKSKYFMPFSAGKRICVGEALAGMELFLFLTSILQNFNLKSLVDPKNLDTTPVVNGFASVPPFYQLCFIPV
Sequence of Acetylcholinesterase (Homo sapiens) (P22303 whole entry, looked up): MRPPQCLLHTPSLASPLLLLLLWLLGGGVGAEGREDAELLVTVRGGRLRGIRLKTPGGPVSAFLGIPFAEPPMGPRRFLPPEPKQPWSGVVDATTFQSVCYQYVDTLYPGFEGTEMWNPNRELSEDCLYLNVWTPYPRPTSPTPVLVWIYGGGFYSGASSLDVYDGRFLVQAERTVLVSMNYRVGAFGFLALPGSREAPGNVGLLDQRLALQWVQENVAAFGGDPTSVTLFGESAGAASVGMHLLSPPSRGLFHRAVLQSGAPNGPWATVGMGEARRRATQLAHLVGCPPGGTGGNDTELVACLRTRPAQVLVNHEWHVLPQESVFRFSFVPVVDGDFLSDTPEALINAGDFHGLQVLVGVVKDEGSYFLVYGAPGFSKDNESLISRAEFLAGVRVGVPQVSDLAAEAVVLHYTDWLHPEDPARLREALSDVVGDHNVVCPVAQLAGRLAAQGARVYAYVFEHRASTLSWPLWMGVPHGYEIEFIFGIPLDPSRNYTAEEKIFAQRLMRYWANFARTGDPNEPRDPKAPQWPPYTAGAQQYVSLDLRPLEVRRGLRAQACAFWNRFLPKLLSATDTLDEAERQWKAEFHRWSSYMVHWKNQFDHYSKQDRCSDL
Sequence of Cytochrome P450 2C19 (Homo sapiens) (P33261 whole entry, looked up): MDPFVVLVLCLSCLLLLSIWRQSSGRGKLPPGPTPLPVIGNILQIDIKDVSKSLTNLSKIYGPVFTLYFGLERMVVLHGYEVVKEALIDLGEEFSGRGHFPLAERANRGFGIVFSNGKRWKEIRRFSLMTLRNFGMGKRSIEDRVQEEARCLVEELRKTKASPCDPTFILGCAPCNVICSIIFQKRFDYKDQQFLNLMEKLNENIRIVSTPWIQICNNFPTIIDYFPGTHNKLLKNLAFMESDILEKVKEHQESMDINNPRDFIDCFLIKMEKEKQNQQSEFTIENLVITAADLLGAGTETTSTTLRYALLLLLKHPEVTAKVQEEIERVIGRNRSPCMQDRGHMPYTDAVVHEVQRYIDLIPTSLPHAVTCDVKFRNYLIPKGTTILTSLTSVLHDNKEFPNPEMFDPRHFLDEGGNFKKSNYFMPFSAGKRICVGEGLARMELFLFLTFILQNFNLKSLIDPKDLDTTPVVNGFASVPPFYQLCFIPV
Sequence of Cytochrome P450 3A4 (Homo sapiens) (P08684 whole entry, looked up): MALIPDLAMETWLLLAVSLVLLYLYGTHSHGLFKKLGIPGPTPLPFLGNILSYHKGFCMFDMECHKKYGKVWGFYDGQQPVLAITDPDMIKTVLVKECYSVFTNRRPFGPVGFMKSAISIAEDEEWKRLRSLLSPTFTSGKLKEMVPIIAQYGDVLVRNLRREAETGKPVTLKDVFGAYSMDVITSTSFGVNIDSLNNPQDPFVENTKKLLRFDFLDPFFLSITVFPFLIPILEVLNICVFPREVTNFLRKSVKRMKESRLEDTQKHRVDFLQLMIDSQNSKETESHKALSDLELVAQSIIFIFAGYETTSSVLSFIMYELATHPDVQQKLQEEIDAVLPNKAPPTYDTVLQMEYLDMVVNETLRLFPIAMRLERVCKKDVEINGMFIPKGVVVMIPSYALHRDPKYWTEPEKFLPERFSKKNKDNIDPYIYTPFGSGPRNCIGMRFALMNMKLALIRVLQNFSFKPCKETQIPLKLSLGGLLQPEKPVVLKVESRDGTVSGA
Sequence of Nuclear receptor subfamily 1 group I member 2 (Rattus norvegicus) (Q9R1A7 whole entry, looked up): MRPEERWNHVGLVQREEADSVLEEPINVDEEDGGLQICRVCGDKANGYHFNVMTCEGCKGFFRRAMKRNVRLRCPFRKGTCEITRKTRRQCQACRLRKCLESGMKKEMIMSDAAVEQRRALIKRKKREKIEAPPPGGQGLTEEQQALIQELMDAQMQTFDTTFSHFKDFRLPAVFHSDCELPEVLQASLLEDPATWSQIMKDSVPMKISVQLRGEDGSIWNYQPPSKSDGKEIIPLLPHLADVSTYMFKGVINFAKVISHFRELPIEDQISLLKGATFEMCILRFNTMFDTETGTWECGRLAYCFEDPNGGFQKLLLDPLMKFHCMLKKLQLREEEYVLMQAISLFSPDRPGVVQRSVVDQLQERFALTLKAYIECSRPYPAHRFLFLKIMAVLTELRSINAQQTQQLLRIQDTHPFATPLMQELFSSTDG

Take `Oc1ccc(Cl)c(Cl)c1Cl`: the Potency result in [1], in test [2], in test [4], in [5], in test [6] and in test [7] was “inactive” in each case. Besides, the Potency entry in [8] and in [11] was “inactive” in each case. In addition, the Potency in test [3] was 63.4 µM (active); in [9], 26.1 µM (active); in test [10] it was 26.1 µM (active).
Take `CCOP(=O)(OCC)O/C(=C/Cl)c1ccc(Cl)cc1Cl`: the Potency entry in test [1], in test [12], in test [2], in test [14], in test [11] and in test [17] was “inactive” each time. For the same molecule, the Potency in test [3] is 4.86 µM (active); in test [13] it was 14.1 µM (active); in test [15], 3.98 µM (active); in test [8] it was 39.9 µM (active); in test [9] it was 1.12 µM (active); in test [16], 28.3 µM (active). Moreover, the Potency in test [10] is 6.33 µM (active).
As to `C=CC(=O)OCCCCO`, the Potency result in [1], in test [18], in test [2], in [3], in [4] and in test [5] was “inactive” throughout. Moreover, the Potency result in [6], in [8], in test [9], in [16], in test [11] and in test [17] was “inactive” in each case.
For the molecule `CO/N=C(/C(=O)OC)c1ccccc1COc1ccccc1C`, the Potency entry in test [1], in test [12], in test [2], in test [4], in [5] and in test [6] was “inactive” each time. The Potency result in test [7], in test [8], in [11] and in test [17] was “inactive” each time. In addition, the Potency in [3] was 8.63 µM (active); in test [9], 0.633 µM (active); in test [16], 28.3 µM (active); in test [10], 20 µM (active).
As for `CC(=O)c1cc2c(cc1C)C(C)(C)C(C)CC2(C)C` (centres undefined), the Potency entry in test [1], in test [18], in test [19], in test [4], in [5] and in test [6] was “inactive” in each case. The Potency entry in [7] and in [8] was “inactive” in each case. Besides, the figures for the Potency in test [16], in test [11] and in test [17] were 35.6 µM (active), 13.8 µM (active) and 25.2 µM (active), respectively.
Take `CCOC(=O)[C@]1(c2ccccc2)Oc2ccccc2[C@@H]1N`: the Potency result in test [1], in test [12], in test [2], in test [19] and in [7] was “inactive” throughout. Moreover, the Potency in test [4] was 79.6 µM (active); in test [8] it was 0.2 µM (active); in [9], 35.6 µM (active); in [10], 63.3 µM (active); in test [11] it was 3.09 µM (active).
Turning to `CCOP(=S)(OCC)SCn1nnc2ccccc2c1=O`, the Potency entry in test [1], in [12] and in [11] was “inactive” throughout. Further, the Potency in [20] is 68.6 µM (active); in test [3], 6.86 µM (active); in test [4] it was 12.6 µM (active); in test [5], 35.6 µM (active); in test [6], 5.64 µM (active); in [7], 0.252 µM (active). Besides, the Potency in test [8] is 35.6 µM (active); in test [9], 0.356 µM (active); in test [16], 0.633 µM (active); in [10] it was 35.6 µM (active); in [17], 1.59 µM (active).
For the molecule `Cc1ccccc1C(=O)Nc1cccc(OC(C)C)c1`, the Potency entry in test [1], in test [18], in test [19], in test [4], in test [5] and in [6] was “inactive” in each case. Moreover, the Potency entry in test [7], in test [8], in [11] and in test [17] was “inactive” each time. Besides, the Potency is 13.7 µM (active) in test [3], 7.96 µM (active) in test [9], 22.4 µM (active) in test [16] and 5.64 µM (active) in test [10].
